Screens deposited in PubChem BioAssay by National Center for Advancing Translational Sciences (NCATS).
IL1B secr inh: blocks inflammasome-driven IL-1 beta release; activity change, % at 57.5 µM; THP-1 LPS/ATP IL-1B secretion, AlphaLISA, 16 h; hits give low values; hit rate 4.7% among 360,000; in the data active means activity change below about -50%; inconclusive means mostly about -30% to -49%
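Secreted IL-1B measured by AlphaLISA bead assay after 16 h compound exposure of THP-1 cells; compounds (final up to 57.5 uM) added 1 h before LPS (250 ng/mL) and ATP (1.25 mM) stimulation; lower signal means less secretion.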
HT1080 IDH1KD tx: toxicity to HT-1080 IDH1 knockdown cells (counter line); HT-1080 IDH1 knockdown viability, ATP luminescence, 48 h; Potency, µM (titrated, usually from 46.1 µM), actives largely listed as cytotoxic; hit rate 2% among 360,000; AID 686971
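Knockdown cells (IDH1KD HT-1080) received compounds 2 h after plating at 750 cells/well and were kept 48 h at 37 °C in 5% FBS RPMI. A CellTiter-Glo luminescence read gave % activity for curve fitting.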
TDP1 cell noCPT: qHTS for Inhibitors of human tyrosyl-DNA phosphodiesterase 1 (TDP1): qHTS in cells in absence of CPT; hit rate 15% among 420,000; AID 686978, 2013; Potency, µM (doses to about 46.2 µM), most hits filed as inhibitors; DT40 Tdp1-/- hTDP1 cells, no CPT, ATP luminescence, 48 h; further: nearly all actives have a fitted effect of over 55% in size
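Seeded 400 DT40-hTDP1 cells/well (vehicle DMSO, no 20 nM CPT); pinned compounds; ≥48 hr at 37 °C; CellTiter-Glo luminescence as viability measure.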
HT1080-NT tox: kills 2HG-producing HT-1080-NT fibrosarcoma cells; HT-1080-NT fibrosarcoma viability, CellTiter-Glo ATP luminescence, 48 h; AID 686970; Potency, µM (titrated, usually from 46.1 µM), usual class: cytotoxic; hit rate 1.6% among 360,000;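 further: NT is the 2HG producing partner of a matched IDH1 knockdown line; nearly all actives have a fitted effect of over 55% in size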
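Viability of the 2HG-overproducing fibrosarcoma line after 48 hours of compound exposure at 37 degrees C was determined by luminescence with CellTiter-Glo, and concentration-effect curves were then fitted and categorized.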
TDP1 cell CPT: growth inhibition of DT40 Tdp1-/-;hTDP1 cells with camptothecin (screen for TDP1 inhibitors); chicken DT40 Tdp1-/-;hTDP1 cells + 20 nM CPT, ATP luminescence, 48 h; Potency, µM (doses to about 46.2 µM), usual class: inhibitors; hit rate 12% among 420,000; AID 686979; further: nearly all actives have a fitted effect of over 55% in size
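Chicken DT40 Tdp1-/- cells stably complemented with human TDP1 were seeded at 400 cells/well in medium containing 20 nM camptothecin, exposed to pin-transferred compounds, and grown at 37 °C for at least 48 hr. Viability was read as ATP luminescence.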
Large screens that a line does not name were inactive. This is a sample that favours compounds with a hit; in the whole collection about 19% have one here. Unless noted, the call rests on the fitted dose curve; in most records, active means well fitted curve in the direction sought with a large enough effect; inconclusive means small, poorly fitted or top-dose-only effect, or another doubt; inactive means no such curve, though single readings can be large; an effect the other way counts as inactive or inconclusive.

Cc1cc(NC(=O)CCSc2ccc(Cl)cc2)no1	none
CCCN(C(=O)CCl)C1=CCCCC1	IL1B secr inh -87, HT1080 IDH1KD tx inconclusive, TDP1 cell noCPT 13µM, HT1080-NT tox 10µM, TDP1 cell CPT 18µM
Cc1ccc(NC(=O)COC(=O)C2(C)CC2(Cl)Cl)cc1S(=O)(=O)N1CCOCC1 (stereo not given)	TDP1 cell noCPT 23µM, TDP1 cell CPT 21µM
CCOC(=O)c1cccc(NC(=O)CCC(=O)N2CC(C)Oc3ccc(C)cc32)c1 (stereo not given)	TDP1 cell noCPT inconclusive, TDP1 cell CPT 23µM (no result: IL1B secr inh, HT1080 IDH1KD tx, HT1080-NT tox)
CCOC(=O)c1ccc(NS(=O)(=O)c2c(N)n(C)c(=O)n(C)c2=O)cc1	TDP1 cell noCPT inconclusive, TDP1 cell CPT 16µM
O=C(Oc1ccccc1)c1cccc(C(=O)Oc2ccccc2)c1	none (no result: IL1B secr inh, HT1080 IDH1KD tx, HT1080-NT tox)
C[C@H](CO)N1C[C@H](C)[C@@H](CN(C)Cc2ccccc2)Oc2c(NS(=O)(=O)c3cn(C)cn3)cccc2C1=O	TDP1 cell noCPT inconclusive, TDP1 cell CPT inconclusive
OCC1(CCc2ccccc2)CCN(Cc2cccn2-c2cccnc2)CC1	TDP1 cell noCPT inconclusive
CCOc1ccc(N2CC(C(=O)Nc3cc(OCC)c(N4CCOCC4)cc3OCC)CC2=O)cc1 (stereo not given)	none
Cc1cc(S(=O)(=O)NCCC2=CCCCC2)ccc1Br	TDP1 cell noCPT inconclusive
CS(=O)(=O)N1CCN(c2ccc([N+](=O)[O-])c(NCc3ccc(Cl)cc3)c2)CC1	HT1080 IDH1KD tx inconclusive, TDP1 cell noCPT 18µM, HT1080-NT tox inconclusive, TDP1 cell CPT 26µM
O=C(Nc1ccc(Nc2ccccc2)cc1)c1c(Cl)cccc1Cl	IL1B secr inh -87, HT1080 IDH1KD tx inconclusive, TDP1 cell noCPT 21µM, TDP1 cell CPT inconclusive
CC1=Nn2c(nc(-c3ccccc3)c2-c2ccccc2)N(CC(N)=O)C(=O)C1	none
COc1ccc(CN2[C@@H](CC(C)=O)c3cc(C(F)(F)F)ccc3S2(=O)=O)cc1	TDP1 cell noCPT 21µM, TDP1 cell CPT 16µM
C=CCc1c(C)nc(C)nc1N/N=C/c1ccccc1	TDP1 cell noCPT inconclusive, TDP1 cell CPT inconclusive
Cc1ccc(C)c(OCCOCCn2c(-c3ccc(Br)cc3)nc3ccccc3c2=O)c1C	TDP1 cell CPT inconclusive (no result: IL1B secr inh, HT1080 IDH1KD tx, HT1080-NT tox)
CC(=O)N1C[C@H]2CON(C)[C@H]2C[C@H]1c1cccc(-c2ccc(C#N)cc2)c1	none
CC(=O)N1CCCC1c1nc2ccccc2n1Cc1cc(C)ccc1C (stereo not given)	TDP1 cell noCPT 23µM, TDP1 cell CPT 23µM (no result: IL1B secr inh, HT1080 IDH1KD tx, HT1080-NT tox)
Cc1nnsc1S(=O)c1ccc(Cl)c(Cl)c1 (stereo not given)	IL1B secr inh -62.0, HT1080 IDH1KD tx inconclusive, TDP1 cell noCPT 14.6µM, HT1080-NT tox inconclusive, TDP1 cell CPT 10.3µM
FC(F)(F)COc1nc(N2CCOCC2)nc(N(c2ccccc2)c2ccccc2)n1	HT1080 IDH1KD tx inconclusive, TDP1 cell noCPT 21µM, HT1080-NT tox inconclusive, TDP1 cell CPT inconclusive
Cc1cccc(C(=O)N2CCc3cc(CNC(=O)c4ccc(Br)o4)ccc32)c1	TDP1 cell noCPT inconclusive, TDP1 cell CPT 18µM (no result: IL1B secr inh, HT1080 IDH1KD tx, HT1080-NT tox)
C=C1CCC2C(C)(CO)C(O)CCC2(C)C1C/C=C1\C(=O)OCC1O (stereo not given)	TDP1 cell noCPT 5µM, TDP1 cell CPT 4µM (no result: IL1B secr inh)
Cc1ccc(C(=O)c2coc3ccc(O)c(CN4CCN(C)CC4)c23)cc1	IL1B secr inh -54, TDP1 cell noCPT 18µM, TDP1 cell CPT 13µM
Cc1cc(C)n(-c2ccc(C(=O)Nc3ccc(S(=O)(=O)NCc4ccco4)cc3)cc2)n1	IL1B secr inh -54, HT1080 IDH1KD tx inconclusive, TDP1 cell noCPT 18µM, TDP1 cell CPT 18µM
COc1ccc(CCNCC(O)COc2ccc(OC)cc2C(C)(C)C)cc1 (stereo not given)	IL1B secr inh -97, HT1080 IDH1KD tx 18µM, TDP1 cell noCPT inconclusive, HT1080-NT tox inconclusive, TDP1 cell CPT inconclusive
COCCN(C(=O)c1cc(-c2ccco2)nc2ccccc12)c1c(N)n(Cc2ccccc2)c(=O)[nH]c1=O	TDP1 cell noCPT inconclusive
CC(=O)Nc1ccc(C(=O)CN2CCN(c3ccccc3)CC2)cc1	none
Cc1nc2ccccc2c(-c2ccccc2)c1CC(=O)O	TDP1 cell noCPT inconclusive
Cc1nn(S(=O)(=O)c2ccccc2)c(C)c1S(=O)(=O)N1CCOCC1	none
Cc1cc(Cl)c(S(=O)(=O)N2CCN(c3ccccc3)CC2)cc1OCC(N)=O	TDP1 cell noCPT inconclusive
COc1ccc(Nc2ncc(C(=O)O)c3ccccc23)cc1	none
COC(=O)N1C(=O)[C@](c2ccccc2)(C(C)C)N1C(=O)OC	IL1B secr inh -92, TDP1 cell noCPT inconclusive, TDP1 cell CPT inconclusive
CC(=O)C1CCC2C3CCC4=CC(=O)CCC4(C)C3(F)C(O)CC12C (stereo not given)	HT1080 IDH1KD tx inconclusive, TDP1 cell noCPT 23µM, TDP1 cell CPT 23µM
CC(=O)c1ccc(OCCNS(=O)(=O)c2ccc(-n3cnnn3)c(C)c2)cc1	TDP1 cell noCPT inconclusive, TDP1 cell CPT 13µM
COc1ccc(N2CCN(C(=O)c3ccc(CS(=O)Cc4ccc(C)cc4)o3)CC2)cc1 (stereo not given)	TDP1 cell noCPT inconclusive, TDP1 cell CPT inconclusive
Cn1c(=O)c(=O)n(C)c2cc([N+](=O)[O-])c([N+](=O)[O-])cc21	IL1B secr inh -101.4, HT1080 IDH1KD tx inconclusive, TDP1 cell noCPT 18.4µM, HT1080-NT tox inconclusive, TDP1 cell CPT 14.6µM
CN(C)CCN(C(=O)c1ccco1)c1nc2cc3c(cc2s1)OCCO3	TDP1 cell noCPT 3.7µM, TDP1 cell CPT 4.6µM
Cc1cc(Br)ccc1NC(=O)CNC(=O)CN(C)C1CCS(=O)(=O)C1 (stereo not given)	none
CC1(C)C(C=C(Cl)Cl)C1C(=O)Nc1ccc([N+](=O)[O-])cc1 (stereo not given)	IL1B secr inh -99, HT1080 IDH1KD tx inconclusive, TDP1 cell noCPT 16µM, HT1080-NT tox 23µM, TDP1 cell CPT 18µM
COc1ccc(NC(=O)c2cccs2)cc1	TDP1 cell noCPT inconclusive
O=C(NC(CO)Cc1ccc([N+](=O)[O-])cc1)C(Cl)Cl (stereo not given)	TDP1 cell noCPT 9.2µM, TDP1 cell CPT 16µM
CN(C)c1cccc2c(S(=O)(=O)NC(=O)[C@H]3O[C@@H](n4cnc5c(N)ncnc54)[C@H](O)[C@@H]3O)cccc12	none
O=C(Nc1nnc(-c2ccccc2)o1)Nc1ccc(F)cc1F	none
